We go through 40 compounds from PubChem BioAssay (Tox21).

Inconclusive results are not listed. Entries that show only a call come without a potency. The source made the active and inactive calls. The call rests on the fitted dose curve.

Sequence of Beta-2 adrenergic receptor (Homo sapiens) (P07550 whole entry, looked up): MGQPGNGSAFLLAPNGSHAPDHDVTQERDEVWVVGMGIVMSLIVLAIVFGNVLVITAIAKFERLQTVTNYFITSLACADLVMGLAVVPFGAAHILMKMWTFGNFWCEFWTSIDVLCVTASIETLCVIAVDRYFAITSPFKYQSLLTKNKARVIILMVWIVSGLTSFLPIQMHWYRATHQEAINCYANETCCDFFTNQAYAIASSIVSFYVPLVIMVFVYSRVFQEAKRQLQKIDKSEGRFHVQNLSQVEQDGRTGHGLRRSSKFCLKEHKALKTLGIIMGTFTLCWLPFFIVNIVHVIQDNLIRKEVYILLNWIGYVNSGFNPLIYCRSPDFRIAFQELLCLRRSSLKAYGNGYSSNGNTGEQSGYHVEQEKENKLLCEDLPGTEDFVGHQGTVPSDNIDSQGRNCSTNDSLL

The assay addresses Beta-2 adrenergic receptor (Homo sapiens) (UniProt P07550). Description: Adrenergic beta2 receptor (ADRB2) small molecule antagonists, cell-based qHTS assay (AID 1963592). Further: nearly all actives have a fitted effect of over 50% in size. The settings on record: CHO-ADRB2 cells, isoproterenol-stimulated cAMP HTRF ratio, 0.5 h; series mostly up to 92.4 µM. An excerpt: U.S. Tox21 Program National Center for Advancing Translational Sciences [NCATS] Division of Preclinical Innovation [DPI] U.S. Environmental Protection Agency [EPA] National Institutes of Environmental Health Sciences [NIEHS] National Toxicology Program [NTP] U.S. Food and Drug Administration [FDA] Tox21 Assay Overview: Beta adrenergic receptors (Beta-ARs) belong to the G-protein coupled receptor (GPCR) superfamily, includes three subtypes - beta1, beta2, and beta3. Beta1-AR is the predominant receptor subtype expressed in the heart, and beta2-AR is expressed in the kidney, lung, blood vessel and in the heart, and beta3 is found in the adipocytes. Beta1 and 2 ARs couple to Gs protein and elevate cyclic adenosine mono phosphate (cAMP), which activates protein kinase A and leads to the downstream signaling responsible for the physiological actions. Beta-AR agonists or antagonists are the most prescribed therapeutic agents for heart failure and asthma, and these were one of the first target receptors for the rational drug design. Tox21 10K compound library was screened using the cAMP-Gs dynamic assay (Cisbio Bioassays, Shelton, CT) to identify agonists/antagonists of the Gs-coupled human adrenergic, beta2 receptor (ADRB2) in the CHO-ADRB2 cell line (Codex BioSolutions, Inc. Gaithersburg, MD), which stably over-expresses ADRB2. The principle of cAMP-Gs dynamic assay is based on HTRF technology, which facilitates the fluorescence resonance energy transfer (FRET) between donor Europium cryptate and acceptor d2-labeled cAMP. The cAMP generated within cells competes with the red acceptor, d2-labled cAMP, for binding to the monoclonal anti-cAMP-cryptate (Europium donor). An increase in intracellular cAMP leads to the disruption of FRET signal, and the signal is inversely proportional to the cAMP concentration. Propranolol HCl (Sigma-Aldrich, St. Louis, MO) was used as a positive control in the screening.
Tox21 Assay Protocol Summary: CHO-ADRB2 cells were dispensed at 1,000/well in 4uL assay medium into white/solid 1536-well plates (Greiner Bio-One North America Inc., Monroe, NC) using a Multidrop Combi dispenser (ThermoFisher Scientific, Waltham, MA). The assay plates were incubated at 37C and 5% CO2 for an overnight (18-20hr). Then positive control and test compounds dissolved in DMSO were transferred to the assay plates at 23nL using a Pintool station (Wako, San Diego, CA). Following the compound and positive control transfer, 1uL agonist-stimulation mix containing 1nM Isoproterenol HCl, 100uM IBMX and 25uM Ro-20-1724 was added to each well of the assay plates using BioRAPTR Flying Reagent Dispenser (FRD, Beckman Coulter, Brea, CA). The assay plates were incubated at room temperature for 0.5hr. Then 2.5ul each d2-labled cAMP and anti-cAMP-cryptate solutions were added separately to each well of the assay plates using an FRD and the assay plates were incubated at room temperature for 1hr. The fluorescence signal was measured at two different wavelengths (665nm and 615nm) using an Envision plate reader (Perkin Elmer, Shelton, CT). Data were expressed as the ratio of 665 nm/615 nm.
On the technique in general: Quantitative high-throughput screening tests each substance at several concentrations.
As for `CCCCCCCCCCCCOS(=O)(=O)O`, the Potency entry was “inactive”.

In the case of `Nc1ccc(-c2ccccc2)cc1`, the Potency entry is “inactive”.

As to `O=Cc1cccc(Oc2ccccc2)c1`, the Potency result is “inactive”. Next, `O=C(O)Cc1ccccc1`: “inactive”; `CCCCC#N`: “inactive”; `Nc1nc(N)nc(Cl)n1`: “inactive”. For the compound `NC(=O)O`, the Potency result was “inactive”.

On to `O=C(O)c1nc(Cl)ccc1Cl`, for which the Potency result is “inactive”. Regarding `O=[N+]([O-])c1ccccc1`, the Potency entry is “inactive”. Consider `CCOP(=S)(OCC)Oc1nc(Cl)c(Cl)cc1Cl`, for which the Potency entry is “inactive”.

For the compound `NNc1ccccc1`, the Potency result is “inactive”.

In the case of `O=C1c2ccccc2C(=O)N1SC(Cl)(Cl)Cl`, the Potency result is “inactive”. On to `NC(=O)OCCCc1ccccc1`, for which the Potency result is “inactive”. As to `CCOc1nc(F)cc2nc(S(=O)(=O)Nc3c(Cl)cccc3Cl)nn12`, the Potency entry is “inactive”. For the compound `CCCCCCCCCCCCCCCCn1cc[n+](C)c1`, the Potency result is “inactive”. As for `ClCCN1CCOCC1`, the Potency entry was “inactive”. Take `O=C(NCc1cccnc1)Nc1ccc([N+](=O)[O-])cc1`: the Potency result was “inactive”. With `Cc1cccc(N)c1N`, the Potency entry is “inactive”. `CN(C)N=O`: the Potency result is “inactive”. Regarding `C[C@]12CC[C@H](O)CC1=CC[C@@H]1[C@@H]2CC[C@]2(C)C(=O)CC[C@@H]12`, the Potency entry was “inactive”. Next, `NCC(O)c1ccc(O)cc1` (stereo not given): “inactive”. For the compound `Clc1ccc(C(c2ccc(Cl)cc2)C(Cl)(Cl)Cl)cc1`, the Potency result was “inactive”.

As for `C[N+](C)(C)CC(=O)O`, the Potency result is “inactive”. Turning to `O=[N+]([O-])CCO`, the Potency entry was “inactive”. With `COc1cccc(C=O)c1` the entry was “inactive”; with `Sc1ccccc1`, “inactive”; with `O=C(CCl)c1ccc(Cl)cc1Cl`, “inactive”. `N#CC(Cl)(Cl)Cl`: the Potency result is “inactive”.

As for `CC(C)CCCCCCOC(=O)c1ccccc1C(=O)OCCCCCCC(C)C`, the Potency entry is “inactive”. `C[C@]12CC[C@H]3[C@@H](CCC4=CC(=O)CC[C@@H]43)[C@@H]1CC[C@@H]2O`: the Potency entry was “inactive”. As for `C=CCc1cc(OC)c2c(c1)OCO2`, the Potency entry is “inactive”.

Consider `c1ccc(CN2CCNCC2)cc1`, for which the Potency result is “inactive”. For `Nc1ccccc1C(=O)O`, the Potency result was “inactive”. Take `CCCCCCCCC(=O)NCc1ccc(O)c(OC)c1`: the Potency entry was “inactive”. On to `O=Cc1ccc(Cl)cc1Cl`, for which the Potency entry was “inactive”. Next, `CCOP(=S)(OCC)SCn1c(=O)oc2cc(Cl)ccc21`: “inactive”; `O=C(Cl)c1ccccc1`: “inactive”. For `CCNc1nc(NC(C)C)nc(SC)n1`, the Potency entry was “inactive”.

As to `Cc1ccccc1[N+](=O)[O-]`, the Potency entry was “inactive”. With `O=C(O)CC[N+](=O)[O-]` the entry was “inactive”.
